Measurements published in PubChem BioAssay (NCATS).
Results filed as inconclusive are left out. Activity calls are given as the source filed them. Calls follow the shape of the dose curve; as a rule, active = well fitted curve in the direction sought with a large enough effect; inconclusive = small, poorly fitted or top-dose-only effect, or another doubt; inactive = no such curve, though single readings can be large; an effect the other way counts as inactive or inconclusive.

System: not listed separately
Experiment: Primary fluorescence-based thiol-reactive (MSTI) qHTS assay for identification of artifact compounds. (AID 1845221);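 also: thiol-reactive compounds lower the probe fluorescence signal; nearly all actives have a fitted effect of over 65% in size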
Conditions: MSTI thiol-reactivity probe, 1 h; series mostly up to 53.8 µM; activity change, negative = thiol reactive: at the top concentration
How it was run: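 qHTS titration of compound; 4 uM MSTI, PBS pH 7.4, 2% DMSO; 1 h RT, dark; fluorescence 525/598 nm; normalized to Acetyl-MSTI and MSTI; 4-parameter Hill fit.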

Row | SMILES | activity change, negative = thiol reactive
1 | CC(=O)O[C@]1(C(C)=O)CC[C@H]2[C@@H]3C[C@H](C)C4=CC(=O)CC[C@]4(C)[C@H]3CC[C@@]21C | 83.3% (inactive)
2 | CN1C(CCl)Nc2cc(Cl)c(S(N)(=O)=O)cc2S1(=O)=O (stereo not given) | -5.46% (inactive)
3 | CN(C)CCCOc1nn(Cc2ccccc2)c2ccccc12 | 39.7% (inactive)
4 | Nc1ccn([C@@H]2O[C@H](CO)[C@@H](O)C2(F)F)c(=O)n1 | -16.7% (inactive)
5 | CCCCS(=O)(=O)N[C@@H](Cc1ccc(OCCCCC2CCNCC2)cc1)C(=O)O | 7.43% (inactive)
6 | COC(=O)C1=C(C)NC(C)=C(C(=O)O[C@@H]2CCCN(Cc3ccccc3)C2)[C@@H]1c1cccc([N+](=O)[O-])c1 | 128% (inactive)
7 | COc1ccc(CN2CCN(C(c3ccc(F)cc3)c3ccc(F)cc3)CC2)c(OC)c1OC | -8.85% (inactive)
8 | Cc1nc2n(c(=O)c1CCN1CCC(c3noc4cc(F)ccc34)CC1)CCC[C@H]2O | -2.91% (inactive)
9 | CC(=O)OCC(=O)[C@@]1(O)CC[C@H]2[C@@H]3CCC4=CC(=O)C=C[C@]4(C)[C@H]3[C@@H](O)C[C@@]21C | 142% (inactive)

System: Nanoluciferase (engineered Oplophorus gracilirostris luciferase)
Experiment: Primary Nanoluciferase (NLuc) qHTS assay for identification of artifact compounds. (AID 1845222); also: potency is read from the fitted curve at half-maximal effect;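 as to activity, negative = inhibition: NLuc secreted into diluted conditioned medium of S16 cells; 0% = DMSO and -100% = no enzyme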
Conditions: NLuc-conditioned medium, Nano-Glo luminescence, 5 min; series mostly up to 54.1 µM; activity, negative = inhibition: at the top concentration
How it was run: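 Using secreted nanoluciferase in S16 culture medium (0.22 um filtered, 1:55 dilution), compounds were preincubated 15 min at RT. Signal was generated with Nano-Glo reagent (1:100) over 5 min.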

Row | SMILES | activity, negative = inhibition | Potency
10 | CC(=O)O[C@]1(C(C)=O)CC[C@H]2[C@@H]3C[C@H](C)C4=CC(=O)CC[C@]4(C)[C@H]3CC[C@@]21C | -0.786% (inactive) | 
11 | CN1C(CCl)Nc2cc(Cl)c(S(N)(=O)=O)cc2S1(=O)=O (stereo not given) | 0% (inactive) | 
12 | Cc1ccc(Nc2c(F)cccc2Cl)c(CC(=O)O)c1 | -23.1% (inactive) | 
13 | Cc1cc2c(cc1CC(=O)c1sccc1S(=O)(=O)Nc1onc(C)c1Cl)OCO2 |  | 16.9 µM (active)
14 | CN(C)CCCOc1nn(Cc2ccccc2)c2ccccc12 | -10.1% (inactive) | 
15 | Nc1ccn([C@@H]2O[C@H](CO)[C@@H](O)C2(F)F)c(=O)n1 | -4.02% (inactive) | 
16 | CCCCS(=O)(=O)N[C@@H](Cc1ccc(OCCCCC2CCNCC2)cc1)C(=O)O | 0% (inactive) | 
17 | COc1ccc(CN2CCN(C(c3ccc(F)cc3)c3ccc(F)cc3)CC2)c(OC)c1OC | -1.16% (inactive) | 
18 | Cc1nc2n(c(=O)c1CCN1CCC(c3noc4cc(F)ccc34)CC1)CCC[C@H]2O | -4.34% (inactive) | 
19 | CC(=O)OCC(=O)[C@@]1(O)CC[C@H]2[C@@H]3CCC4=CC(=O)C=C[C@]4(C)[C@H]3[C@@H](O)C[C@@]21C | 0% (inactive) | 
20 | CN1CCN(C(c2ccccc2)c2ccccc2)CC1 | 4.88% (inactive) | 
